The text below walks through data of PMC12431657, “Discovery and mechanistic insights of dibenzoylmethane as a broad spectrum inhibitor of coronavirus” (PLOS Pathogens, 2025).

Like-named read-outs stand apart in the source and are kept apart here. Out of some 3,300 compounds screened, about 95 (3%) showed an effect of 50% or more. This is one part of a sample in which strong results are shown more often than they occur.

The subject of this assay is HCoV-229E. Further details: species or system Huh-7; HTS, protection from HCoV-229E induced cell death, luminescent cell viability (CellCounting-Lite 2.0), inhibition rate. To be noted: 24 h post infection, 1 h compound pre-incubation, 10 µM, inhibitor.

Consider `CCCCCCCCC[C@H](O)CC(=O)CCc1ccc(O)c(OC)c1` [10-Gingerol], for which the “229E Inhibition rate” value was determined as 32.3%.

As for `O=c1cc(-c2ccc(O)cc2)oc2cc(O)cc(O)c12` [Apigenin], the “229E Inhibition rate” value turned out to be 55.5%.

`Oc1ccc(C2COc3cc(O)ccc3C2)cc1` (racemic) [(±)-Equol]: the “229E Inhibition rate” value is on record as 11%.

With `CC(O)CC(=O)O` (stereo not shown) [3-Hydroxybutyric acid], the “229E Inhibition rate” value turned out to be 11.2%.

On to `C=C(C)[C@@H]1CC[C@]2(C)CC[C@]3(C)[C@H](CC[C@@H]4[C@@]5(C)CCC(=O)C(C)(C)[C@@H]5CC[C@]43C)[C@@H]12` [Lupenone], for which the “229E Inhibition rate” value came to 9.9%.

On to `O=c1c(O[C@@H]2OC[C@@H](O)[C@H](O)[C@H]2O)c(-c2ccc(O)c(O)c2)oc2cc(O)cc(O)c12` [Reynoutrin], for which the “229E Inhibition rate” value is 19.1%.

Take `COc1ccc(C(C)=O)cc1O` [3-Hydroxy-4-methoxyacetophenone]: the “229E Inhibition rate” value is given as 50.5%.

Take `O=C(/C=C/c1ccc(O)c(O)c1)OC[C@H]1O[C@@H](OCCc2ccc(O)c(O)c2)[C@H](O)[C@@H](O)[C@@H]1O` [Calceolarioside B]: the “229E Inhibition rate” value was 10.8%.

As for `NCc1ccccc1O` [o-Hydroxybenzylamine], the “229E Inhibition rate” value stood at 9.2%.

Regarding `C=C1C[C@@]23CC[C@H]4[C@@](C)(CCC[C@@]4(C)C(=O)O)[C@@H]2CC[C@@H]1C3` [Kaurenoic acid], the “229E Inhibition rate” value is recorded as 8.8%.

Take `COc1ccc(C2COc3cc(O[C@@H]4O[C@H](CO)[C@@H](O)[C@H](O)[C@H]4O)ccc3C2)c(O)c1OC` (stereo partly drawn) [Isomucronulatol 7-O-glucoside]: the “229E Inhibition rate” value was 13%.

Regarding `C=C1[C@H]2C[C@H]2[C@]2(C)Cc3occ(C)c3[C@H](O)[C@@H]12` [Lindenenol], the “229E Inhibition rate” value amounted to 28.5%.

For the compound `CCCCC[C@H](O)CC(=O)CCc1ccc(O)c(OC)c1` [[6]-Gingerol], the “229E Inhibition rate” value is given as 52.8%.

As for `O=c1c(O)c(-c2ccccc2)oc2cc(O)cc(O)c12` [Galangin], the “229E Inhibition rate” value worked out at 8%.

`CCC1(c2ccc(O)cc2)NC(=O)N(C)C1=O` (stereo not drawn) [4-Hydroxymephenytoin]: the “229E Inhibition rate” value is reported as 55.5%.

Consider `CCC(O)CC` [3-Pentanol], for which the “229E Inhibition rate” value is on record as 19%.

On to `OCc1ccccc1O` [Salicyl alcohol], for which the “229E Inhibition rate” value was determined as 51.5%.

`COc1ccc(-c2cc(=O)c3c(O)cc(O)c(-c4cc(-c5cc(=O)c6c(O)cc(O)cc6o5)ccc4OC)c3o2)cc1` [Isoginkgetin]: the “229E Inhibition rate” value was determined as 6.1%.

As to `O=C(/C=C/c1ccc(O)cc1)c1ccc(O[C@@H]2O[C@H](CO)[C@@H](O)[C@H](O)[C@H]2O)cc1O` [Neoisoliquiritin], the “229E Inhibition rate” value is listed as 24.9%.

As for `Oc1ccc([C@H]2COc3cc(O)ccc3C2)cc1` [(-)-(S)-Equol], the “229E Inhibition rate” value was 8.5%.

Regarding `C[C@@H]1O[C@@H](O[C@H]2[C@H](O)[C@@H](O)[C@H](OC[C@H]3O[C@@H](OC(=O)[C@]45CCC(C)(C)C[C@H]4C4=CC[C@@H]6[C@@]7(C)CC[C@H](O[C@@H]8OC[C@H](O)[C@H](O)[C@H]8O)[C@@](C)(CO)[C@@H]7CC[C@@]6(C)[C@]4(C)CC5)[C@H](O)[C@@H](O)[C@@H]3O)O[C@@H]2CO)[C@H](O)[C@H](O)[C@H]1O` [Hederacoside D], for the setting “229E Inhibition rate, 24 h”, the “229E Inhibition rate” value was 40.4%.

Regarding `O=C(O)C(O)Cc1cc2ccccc2[nH]1` (stereo not drawn) [Indolelactic acid], the “229E Inhibition rate” value was 16.7%.

`C[C@H](CCC(=O)O)[C@H]1CC[C@H]2[C@@H]3C(=O)C[C@@H]4C[C@H](O)CC[C@]4(C)[C@H]3CC[C@]12C` [7-Ketolithocholic acid]: the “229E Inhibition rate” value was 20.5%.

On to `COc1cc(C(C)=O)ccc1O` [Apocynin], for which the “229E Inhibition rate” value amounted to 5.3%.

As to `Cc1cn([C@@H]2O[C@H](CO)[C@@H](O)[C@H]2O)c(=O)[nH]c1=O` [5-Methyluridine], the “229E Inhibition rate” value turned out to be 14.9%.

For the compound `O=C(O)Cc1ccccc1O` [2-Hydroxyphenylacetic acid], the “229E Inhibition rate” value came out at 12.4%.

Regarding `CC1=C(O)C(=O)C(C)O1` (stereo not shown) [Furaneol], the “229E Inhibition rate” value was determined as 17.8%.

Take `O=c1ccc2ccc(O)cc2o1` [Umbelliferone]: the “229E Inhibition rate” value came out at 54.3%.

Take `Nc1ccccc1S(=O)(=O)O` [2-Aminobenzenesulfonic acid]: the “229E Inhibition rate” value was determined as 0%.

For the compound `C=C[C@](C)(O)CC[C@H]1C(=C)CC[C@H]2C(C)(C)CCC[C@]12C` [Manool], the “229E Inhibition rate” value was 42.5%.

For `CCC/C=C1\OC(=O)C2=C1CC[C@@H](O)[C@H]2O` [Senkyunolide H], the “229E Inhibition rate” value is on record as 47.8%.

`CN[C@@H](C)[C@H]1[C@H](O)C[C@@]2(C)[C@@H]3CC[C@H]4C(C)(C)[C@@H](NC)CC[C@@]45C[C@@]35CC[C@]12C` [Cyclovirobuxine D]: the “229E Inhibition rate” value was determined as 55.2%.

As to `O=C(O)[C@H](O)c1ccccc1` [D-(-)-Mandelic acid], the “229E Inhibition rate” value amounted to 7.5%.

With `CC1(C)CCC2(CO)C(=C3C=CC4C5(C)CCC(OC6OC(COC7OC(CO)C(O)C(O)C7O)C(OC7OC(CO)C(O)C(O)C7O)C(O)C6O)CC5C(C)(CO)CC4(C)C3(C)CC2O)C1` (stereo not shown) [Clinodiside A], the “229E Inhibition rate” value is 8.8%.

On to `CCC/C=C1\OC(=O)C2=C1CC[C@H](O)[C@H]2O` [Senkyunolide I], for which the “229E Inhibition rate” value is recorded as 43.1%.

As to `C[C@H](CC[C@@H](O[C@@H]1O[C@H](CO[C@@H]2O[C@H](CO)[C@@H](O)[C@H](O)[C@H]2O)[C@@H](O)[C@H](O)[C@H]1O[C@@H]1O[C@H](CO)[C@@H](O)[C@H](O)[C@H]1O)C(C)(C)O)[C@H]1CC[C@@]2(C)[C@@H]3CC=C4[C@@H](CC[C@H](O[C@@H]5O[C@H](CO[C@@H]6O[C@H](CO)[C@@H](O)[C@H](O)[C@H]6O)[C@@H](O)[C@H](O)[C@H]5O)C4(C)C)[C@]3(C)C(=O)C[C@]12C` [11-oxo-mogroside V], the “229E Inhibition rate” value amounted to 0%.

As to `O=c1cc(-c2ccccc2)c2c(O)cc(O)cc2o1` [LC3-mHTT-IN-AN2], the “229E Inhibition rate” value is listed as 50.8%.

Regarding `C=C1CC[C@H]2O[C@]2(C)CC[C@@H]2[C@@H]1CC2(C)C` [Caryophyllene oxide], the “229E Inhibition rate” value was determined as 16.3%.

As to `N[C@@H](Cc1ccc(O)c([N+](=O)[O-])c1)C(=O)O` [3-Nitro-L-tyrosine], the “229E Inhibition rate” value is 8%.

`CC1=C\[C@@H](O)CC(=O)Cc2nc(co2)C(=O)N2CCC=C2C(=O)O[C@H](C(C)C)[C@H](C)/C=C/C(=O)NC\C=C\1` [Virginiamycin M1]: the “229E Inhibition rate” value is recorded as 36.6%.

Turning to `CN1CCc2cc3c(c4c2C1Cc1ccccc1-4)OCO3` (stereo not shown) [Roemerine], the “229E Inhibition rate” value was determined as 25.9%.

Consider `COc1c2c(cc3c1-c1c(cc4c(c1OC)OCO4)C[C@H](C)[C@H](C)C3)OCO2` [Schisandrin C], for which the “229E Inhibition rate” value came to 52.7%.

Turning to `COc1cc2c(c(OC)c1OC)-c1c(cc(OC)c(OC)c1OC)C[C@H](C)[C@H](C)C2` [Schisandrin A], the “229E Inhibition rate” value is 35.1%.

In the case of `COc1cc2c(c(OC)c1OC)-c1c(cc3c(c1O)OCO3)C[C@H](C)[C@@H](C)C2` [Gomisin M2], the “229E Inhibition rate” value was 19.3%.

Take `COc1cc2c(c(OC)c1OC)-c1c(cc3c(c1OC)OCO3)C[C@H](C)[C@H](C)C2` [Schisandrin B]: the “229E Inhibition rate” value (229E Inhibition rate, 24 h) is 56.2%.

`C/C=C(/C)C(=O)O[C@H]1c2cc(OC)c(OC)c(OC)c2-c2c(cc(OC)c(OC)c2OC)C[C@H](C)[C@]1(C)O` [Angeloylgomisin Q]: the “229E Inhibition rate” value is 42.2%.

Turning to `COc1cc2c(c(OC)c1OC)-c1c(cc3c(c1OC)OCO3)C[C@H](C)[C@@](C)(O)C2` [Schisandrol B], the “229E Inhibition rate” value is 7.8%.

`COc1cc2c(cc1OC)-c1c(OC)c(OC)cc3c1[C@H](C2)N(C)CC3` [Glaucine]: the “229E Inhibition rate” value was found to be 14.2%.

In the case of `C/C=C(/C)C(=O)O[C@H]1c2cc(OC)c(OC)c(OC)c2-c2c(cc3c(c2OC)OCO3)C[C@H](C)[C@]1(C)O` [Schisantherin B], the “229E Inhibition rate” value was 54.7%.

For the compound `COc1ccc2c(c1OC)CC1c3c(cc4c(c3-2)OCO4)CCN1C` (stereo not shown) [Crebanine], the “229E Inhibition rate” value is recorded as 62.7%.

On to `C/C=C(\C)C(=O)O[C@@H]1c2cc(OC)c(OC)c(OC)c2-c2c(cc3c(c2OC)OCO3)C[C@H](C)[C@@]1(C)O` [Tigloylgomisin P], for which the “229E Inhibition rate” value was 40.2%.

For the compound `COc1cc2c(c(OC)c1OC)-c1c(cc3c(c1OC)OCO3)C[C@H](C)[C@H](C)C2` [Gomisin N], the “229E Inhibition rate” value (229E Inhibition rate, 24 h) is 42.9%.

`COC(=O)/C=C/c1ccc(O)cc1` [Methyl p-coumarate]: under “229E Inhibition rate, 24 h”, the “229E Inhibition rate” value is 15.5%.

With `COC(=O)C1=CO[C@@H](O[C@@H]2O[C@H](CO)[C@@H](O)[C@H](O)[C@H]2O)[C@H]2[C@@H]1C=C[C@@]2(O)CO` [Gardenoside], the “229E Inhibition rate” value was determined as 10.6%.

Take `CCCCCCCCCCCCCCCC(=O)OC[C@H](CO)OC(=O)CCCCCCCCCCCCCCC` [1,2-Dipalmitoyl-sn-glycerol]: the “229E Inhibition rate” value is reported as 6%.

Take `COC(=O)C1=CO[C@@H](O[C@@H]2O[C@H](CO)[C@@H](O)[C@H](O)[C@H]2O)[C@@H]2[C@@H](C)CC(=O)[C@]12O` [Hastatoside]: the “229E Inhibition rate” value is reported as 0%.

`C[C@H](CC(=O)O)[C@H]1CC[C@H]2[C@@H]3[C@H](O)C[C@@H]4C[C@H](O)CC[C@]4(C)[C@H]3C[C@H](O)[C@]12C` [Norcholic acid]: the “229E Inhibition rate” value is given as 0%.

For `Cc1cccc(CC(=O)O)c1` [m-Tolylacetic acid], the “229E Inhibition rate” value was 18.9%.
